Our source for the Potency, activation and activity change, negative = inhibition values is PubChem BioAssay (NCATS).

Inconclusive results are not listed. Values without a mark were called inactive. Activity calls are given as the source filed them. Calls come from the whole dose curve; as a rule, active = well fitted curve in the direction sought with a large enough effect; inconclusive = small, poorly fitted or top-dose-only effect, or another doubt; inactive = no such curve, though single readings can be large; an effect the other way counts as inactive or inconclusive.

Experiment [1] concerns the target Rap guanine nucleotide exchange factor 3 (Homo sapiens) (UniProt O95398). The experiment in a line: Confirmatory qHTS for antagonist of cAMP-regulated guanine nucleotide exchange factor 3 (EPAC1) (AID 1645880). Note: nearly all actives have a fitted effect of over 55% in size. Note: potency is the fitted concentration of half-maximal effect. In a few lines:
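Released BODIPY-GDP fluoresces less than Rap1-bound BODIPY-GDP; the signal is followed at 480/540 nm at 5-min intervals over 30 min, after 5 min at room temperature. Reactions contain 100 nM EPAC1, 250 nM RAP1B-BODIPY-GDP and 50 uM GDP; results are normalized to ATA and DMSO.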

Experiment [2] has the same target. The experiment in a line: Confirmatory qHTS for agonist of cAMP-regulated guanine nucleotide exchange factor 3 (EPAC1) (AID 1645881).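 For activation: EPAC1 catalysed release of BODIPY-GDP from Rap1B seen as fluorescence loss; 100% = effect of cAMP agonist control.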 Note: nearly all actives have a fitted effect of over 75% in size. Note: potency is the fitted concentration of half-maximal effect.
The target of experiment [3] is Rap guanine nucleotide exchange factor 4 (Homo sapiens) (UniProt Q8WZA2). The experiment in a line: Confirmatory qHTS for agonist of cAMP-regulated guanine nucleotide exchange factor 4 (EPAC2) (AID 1645884). For activation: % is set by controls: 0 for no effect and ±100 for the full control effect.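 Note: nucleotide exchange releases bodipy-GDP from Rap1 and this lowers its fluorescence; nearly all actives have a fitted effect of over 65% in size.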 Note: potency is the fitted concentration of half-maximal effect.
Sequence of Rap guanine nucleotide exchange factor 4 (Homo sapiens) (Q8WZA2 whole entry, looked up): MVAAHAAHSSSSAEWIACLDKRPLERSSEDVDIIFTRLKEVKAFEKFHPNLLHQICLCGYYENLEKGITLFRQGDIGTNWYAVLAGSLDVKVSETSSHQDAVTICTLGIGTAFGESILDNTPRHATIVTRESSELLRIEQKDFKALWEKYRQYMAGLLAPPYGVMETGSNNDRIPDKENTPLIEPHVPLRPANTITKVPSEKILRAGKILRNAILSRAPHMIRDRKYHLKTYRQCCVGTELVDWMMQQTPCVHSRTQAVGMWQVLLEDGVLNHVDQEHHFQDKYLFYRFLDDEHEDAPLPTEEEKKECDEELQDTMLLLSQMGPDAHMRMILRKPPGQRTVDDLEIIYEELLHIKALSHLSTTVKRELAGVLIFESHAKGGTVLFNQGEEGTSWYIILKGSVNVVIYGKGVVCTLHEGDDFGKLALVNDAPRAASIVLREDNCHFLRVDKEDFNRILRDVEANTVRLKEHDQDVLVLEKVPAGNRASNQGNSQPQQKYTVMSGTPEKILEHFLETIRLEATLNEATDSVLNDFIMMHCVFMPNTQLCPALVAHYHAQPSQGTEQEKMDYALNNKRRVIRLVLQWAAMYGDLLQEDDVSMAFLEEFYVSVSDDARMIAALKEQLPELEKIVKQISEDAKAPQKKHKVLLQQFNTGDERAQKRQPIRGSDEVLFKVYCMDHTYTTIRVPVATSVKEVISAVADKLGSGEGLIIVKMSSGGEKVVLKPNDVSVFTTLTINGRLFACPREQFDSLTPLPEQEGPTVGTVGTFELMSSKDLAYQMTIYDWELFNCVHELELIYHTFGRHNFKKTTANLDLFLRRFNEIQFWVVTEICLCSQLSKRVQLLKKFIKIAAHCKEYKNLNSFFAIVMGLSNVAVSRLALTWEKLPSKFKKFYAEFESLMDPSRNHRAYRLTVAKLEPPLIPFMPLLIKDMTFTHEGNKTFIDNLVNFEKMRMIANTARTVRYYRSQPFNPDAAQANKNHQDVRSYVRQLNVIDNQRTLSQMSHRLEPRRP
For experiment [4] the target is unchanged. The experiment in a line: Confirmatory qHTS for antagonist of cAMP-regulated guanine nucleotide exchange factor 4 (EPAC2) (AID 1645885). For activity change, negative = inhibition: % is set by controls: 0 for no effect and ±100 for the full control effect. Note: nearly all actives have a fitted effect of over 25% in size. Note: potency is the fitted concentration of half-maximal effect.
Experiment [5] addresses Rap guanine nucleotide exchange factor 3 (Homo sapiens) (UniProt O95398). The experiment in a line: Counterscreen qHTS for antagonist of cAMP-regulated guanine nucleotide exchange factor 3 (EPAC1) (AID 1645888). Note: % of control where 0% means no effect. In a few lines: (§1)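 Measured: fluorescence of BODIPY-GDP bound to Rap1B, which falls as exchange proceeds. Conditions include 50 uM competing GDP, 5 and 30 min reads, and a later cAMP challenge for antagonist detection.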
Background: A counterscreen serves to expose hits that act by an unwanted route or on another target.

The target is the same in experiment [6]. The experiment in a line: Counterscreen qHTS for agonist of cAMP-regulated guanine nucleotide exchange factor 3 (EPAC1) (AID 1645889). For activation: % of control where 0% means no effect. Note: nearly all actives have a fitted effect of over 40% in size. Note: potency is the fitted concentration of half-maximal effect. In a few lines:
as §1

Sequence of Rap guanine nucleotide exchange factor 3 (Homo sapiens) (O95398 whole entry, looked up): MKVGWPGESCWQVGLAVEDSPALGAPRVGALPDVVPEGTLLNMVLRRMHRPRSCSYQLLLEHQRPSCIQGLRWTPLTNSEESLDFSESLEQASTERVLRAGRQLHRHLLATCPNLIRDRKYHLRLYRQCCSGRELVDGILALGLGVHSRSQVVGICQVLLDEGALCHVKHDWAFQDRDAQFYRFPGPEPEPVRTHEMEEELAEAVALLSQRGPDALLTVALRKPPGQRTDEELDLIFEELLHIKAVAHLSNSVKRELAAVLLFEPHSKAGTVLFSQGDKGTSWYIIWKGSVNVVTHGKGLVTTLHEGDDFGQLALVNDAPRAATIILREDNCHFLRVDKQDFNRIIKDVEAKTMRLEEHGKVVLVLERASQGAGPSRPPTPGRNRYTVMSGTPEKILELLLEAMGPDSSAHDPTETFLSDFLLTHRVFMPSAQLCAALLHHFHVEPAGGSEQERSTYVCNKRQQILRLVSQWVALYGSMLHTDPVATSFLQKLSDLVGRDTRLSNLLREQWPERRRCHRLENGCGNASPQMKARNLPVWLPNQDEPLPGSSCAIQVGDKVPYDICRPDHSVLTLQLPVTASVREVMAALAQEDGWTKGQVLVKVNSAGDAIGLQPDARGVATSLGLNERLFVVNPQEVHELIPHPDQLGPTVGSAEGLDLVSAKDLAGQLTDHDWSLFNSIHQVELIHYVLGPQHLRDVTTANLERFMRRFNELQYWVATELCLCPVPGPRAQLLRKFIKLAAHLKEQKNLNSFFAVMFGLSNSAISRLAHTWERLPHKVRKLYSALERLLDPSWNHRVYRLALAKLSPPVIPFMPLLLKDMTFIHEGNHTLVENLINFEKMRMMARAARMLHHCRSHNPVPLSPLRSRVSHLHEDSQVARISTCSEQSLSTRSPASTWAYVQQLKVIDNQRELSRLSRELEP

In the case of `CCOc1nc(C)cc(C)c1S(=O)(=O)c1ccc(Cl)cc1`, the Potency result in experiment [1], in experiment [2] and in experiment [4] was “inactive” throughout. Moreover, the activation in experiment [3] was -7.98% [at 17.1 µM, percent relative to cAMP agonist control]; in experiment [6] it was 9.26% [at 30.8 µM]. Further, the activity change, negative = inhibition in experiment [5] was 0.426% [at 30.8 µM].
Turning to `Cc1cccc(C)c1OCC(=O)N(Cc1ccco1)Cc1ccco1`, the Potency result in experiment [2], in experiment [3] and in experiment [4] was “inactive” in each case.
Consider `COc1cc(C)ccc1S(=O)(=O)N1CCCCCC1`, for which the Potency entry in experiment [2], in experiment [3], in experiment [4] and in experiment [5] was “inactive” throughout.
With `COc1ccc(-c2cc(OC(=O)c3ccc(Cl)cc3)c3c(C)oc(C)c3c(=O)c2)cc1`, the Potency entry in experiment [2], in experiment [3], in experiment [4] and in experiment [5] was “inactive” in each case.
Turning to `CCCn1c(CN2CCN(C(=O)c3ccco3)CC2)nc2c1c(=O)n(C)c(=O)n2C`, the Potency result in experiment [2], in experiment [3] and in experiment [5] was “inactive” in each case. The Potency in experiment [4] was 10.7 µM (active).
Take `CC(=O)Nc1ccc(SC[C@H](C)CN2CC[C@H](C(C)(C)C)CCC2=O)cc1`: the Potency entry in experiment [2] and in experiment [3] was “inactive” throughout. For the same compound, in experiment [4], the Potency is 44.1 µM (active).
For the compound `CC(=O)N(/N=C1/C(=O)Nc2ccccc21)c1ccccc1`, the Potency in experiment [1] is 67.5 µM (active). Further, the Potency entry in experiment [2], in experiment [3] and in experiment [5] was “inactive” in each case.
For `Cc1cccn2c(=O)cc(CSc3nnc(NC(=O)COc4ccccc4)s3)nc12`, the Potency in experiment [1] was 67.5 µM (active). Also, the Potency result in experiment [2], in experiment [4], in experiment [5] and in experiment [6] was “inactive” throughout.
Regarding `CCCc1cc(=O)oc2c3c(cc(OCC(=O)NCc4ccccn4)c12)OC(C)(C)CC3`, the Potency entry in experiment [1], in experiment [2], in experiment [3], in experiment [4], in experiment [5] and in experiment [6] was “inactive” each time.
For `COc1ccc(C/C(C)=N/NC(=O)c2cccnc2)cc1`, the Potency entry in experiment [1], in experiment [2] and in experiment [4] was “inactive” in each case. Also, the activation in experiment [3] was -0.201% [at 17.1 µM, percent relative to cAMP agonist control]; in experiment [6] it was 7.53% [at 30.8 µM]. Moreover, the activity change, negative = inhibition in experiment [5] is -16% [at 30.8 µM].
Turning to `COC(=O)c1ccc(NC(=O)CCOc2ccccc2)cc1`, the Potency entry in experiment [1], in experiment [2], in experiment [3], in experiment [4], in experiment [5] and in experiment [6] was “inactive” each time.
For the compound `CCOCCCn1c(SCC(=O)Nc2cccc(OC)c2)nc2ccccc2c1=O`, the Potency result in experiment [2], in experiment [3], in experiment [4] and in experiment [5] was “inactive” throughout.
Take `CC1CC(C)CN(C(=O)COC(=O)CNC(=O)C23CC4CC(CC(C4)C2)C3)C1` (stereo not given): the Potency entry in experiment [2], in experiment [3], in experiment [4] and in experiment [5] was “inactive” each time.
`O=C(O)C1CSC(c2ccco2)N1` (stereo not given): the Potency entry in experiment [1], in experiment [2] and in experiment [4] was “inactive” each time. Further, the activation in experiment [3] is 15.3% [at 17.1 µM, percent relative to cAMP agonist control]; in experiment [6], 2.32% [at 30.8 µM]. Besides, the activity change, negative = inhibition in experiment [5] was -26.6% [at 30.8 µM].
For the compound `Cc1cccc(CC2C(=O)Nc3ccccc32)c1` (stereo not given), the Potency entry in experiment [2], in experiment [3], in experiment [4] and in experiment [5] was “inactive” each time.
As to `N#C/C(=C\c1cn(Cc2ccc(C#N)cc2)c2ccccc12)C(=O)NCc1cccs1`, the Potency entry in experiment [1], in experiment [2] and in experiment [4] was “inactive” in each case. Moreover, the activation in experiment [3] was 8.48% [at 17.1 µM, percent relative to cAMP agonist control]; in experiment [6], 15.9% [at 30.8 µM]. In experiment [5], the activity change, negative = inhibition was 7.4% [at 30.8 µM].
Take `O=c1oc2cc(O)ccc2cc1-c1nc2ccccc2o1`: the Potency entry in experiment [1] is “inactive”. For the same compound, the Potency in experiment [2] was 100 µM (active); in experiment [3], 112 µM (active); in experiment [4], 84.9 µM (active); in experiment [6], 70.8 µM (active).
Take `C=CC(=C)CC(NC)c1ccccc1` (stereo not given): the Potency result in experiment [1], in experiment [2], in experiment [3], in experiment [5] and in experiment [6] was “inactive” in each case. Besides, the Potency in experiment [4] is 84.9 µM (active).
In the case of `CCc1ccccc1Oc1nc(NC(C)C)nc2ccsc12`, the Potency entry in experiment [2] and in experiment [4] was “inactive” each time. The activation in experiment [3] is 7.29% [at 17.1 µM, percent relative to cAMP agonist control]. The activity change, negative = inhibition in experiment [5] is -29.4% [at 30.8 µM].
